# Experiments:
# Assay in all cases: PBM binding z-score (relative to random genomic background probes); higher = stronger binding; sequences stand for … in GC…GCGATTGACAGCGTAGAATGAAGG
# [1] = test system: FXR:RXRa (NR concentration 270 nM, RXRa partner concentration 90 nM)
# Method in brief: (§1)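 On custom Agilent 4×180K arrays, double-stranded probes with 34-nt variable regions carried direct-repeat seeds, single-nucleotide variants, half-site ablations or random human genomic background. Ligand-free nuclear receptor dimers were applied for 1 h, and binding was read with antibodies against each partner (one per run). Binding z-scores come from regression-normalized fluorescence, with the random background probes as reference.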
# [2] = test system: LXRa:RXRa (NR concentration 270 nM, RXRa partner concentration 90 nM)
# Method in brief: as §1
# [3] = test system: LXRa homodimer (NR concentration 270 nM)
# Method in brief: as §1
# [4] = test system: LXRb:RXRa (NR concentration 270 nM, RXRa partner concentration 90 nM)
# Method in brief: as §1
# [5] = test system: LXRb homodimer (NR concentration 270 nM)
# Method in brief: as §1
# [6] = test system: PPARa:RXRa (NR concentration 270 nM, RXRa partner concentration 90 nM)
# Method in brief: as §1
# [7] = test system: PPARg:RXRa (NR concentration 180 nM, RXRa partner concentration 90 nM)
# Method in brief: as §1
# [8] = test system: PPARg:RXRa 270nM:90nM, anti-RXR (NR concentration 270 nM, RXRa partner concentration 90 nM)
# Method in brief: as §1
# [9] = test system: PPARg:RXRa 30nM:10nM, anti-RXR (NR concentration 30 nM, RXRa partner concentration 10 nM)
# Method in brief: as §1
# [10] = test system: PPARg:RXRa 90nM:30nM, anti-RXR (NR concentration 90 nM, RXRa partner concentration 30 nM)
# Method in brief: as §1
Sequence,PBM binding z-score [1],PBM binding z-score [2],PBM binding z-score [3],PBM binding z-score [4],PBM binding z-score [5],PBM binding z-score [6],PBM binding z-score [7],PBM binding z-score [8],PBM binding z-score [9],PBM binding z-score [10]
ATACCAAGGTTATCGTGAGGTCGTTGATACTAAC,3.14,4.42,2.28,2.93,0.533,2.77,1.24,1.56,0.633,1.07
CGTCCAAGGTCAAGGTGAGTGAAAGAGACTCGAA,7.1,4.92,0.292,3.92,0.281,5.71,5.33,5.61,2.05,4.04
CGAACTAGGTAAAGGACAGTGAATCTCCGCACGC,-0.281,-0.379,-0.301,-0.788,-0.59,1.32,1.51,1.3,-0.0812,0.891
ATATGTAGGTTACGTCCGGGTCATTCAGGCTATG,2.37,4.62,1.21,3.12,0.722,4.6,5.86,5.24,2.88,4.48
CGAACTAGGTCATAGGACAGTGAAAGGCGACGTA,3.51,2.47,0.169,1.66,-0.283,5.07,9.06,7.62,6.41,7.72
CGAACTAGGTCCCCAGGACAGTGAAGAGGTTGGA,-0.407,-0.759,-0.417,-0.926,-1.3,0.171,0.418,0.762,-0.453,0.0759
GCATATAGGTAATTCAAGGTGAAAGTCCGATTGT,0.457,4.97,0.799,2.13,-0.412,1.9,0.967,1.51,0.0519,0.865
ATATGTAGGTTAGGGTCAATCAGAAAGTAGGGAA,4.67,3.66,0.491,3.9,1.23,5.48,7.67,6.41,3.89,5.93
GCTGCTAGGTCAGGTTGGTCGGCTAACGGGTACG,1.01,0.53,-0.245,0.0524,-0.665,1.04,0.113,0.773,-0.581,0.235
AAATGTAGGTTAGGGTCATTCAGAAAGTAGGGAA,5.35,4.2,1.68,4.67,1.5,5.81,8.25,6.63,5.16,6.92
ATCTGTAGGTTAGGGTCATTCAGAAAGTAGGGAA,4.95,4.18,1.54,4.44,2.08,4.99,4.27,4.32,2.09,3.76
ACTAGTTGGTCAGCTGAGGTCACACACAATTCGG,4.25,3.46,1.96,3.8,0.66,3.89,1.97,2.31,0.854,1.58
ATATGTAGATTAGGGTCATTCAGAAAGTAGGGAA,4.07,3.39,0.828,4.21,1.27,4.91,3.51,3.48,1.4,2.69
CGAACTAGGTCACCAGGACAGCGAAGAGGTTGGA,3.93,2.11,-0.245,1.55,-0.88,4.91,8.61,6.98,4.85,6.78
CCTCGGAGGACAACCGGAGGTCAGAGCTGCCAGA,1.26,2.64,2.71,1.52,-0.532,1.78,0.316,0.642,-0.954,0.0511
CCTAGCAGGCCAGGTTCACTCAAGCATTTCGCTT,0.117,0.554,-0.238,0.666,-0.142,0.874,-0.212,-0.0179,-0.854,-0.512
CCTTACGGGTCCCTGACAGGTTATAGCATTTGGA,-0.274,-0.086,0.128,-0.0575,-0.647,0.0699,0.112,-0.345,-0.32,-0.402
CGAACTATGTCACCAGGACAGTGAAGAGGTTGGA,0.32,0.0175,-0.0452,-0.257,-0.182,1.17,1.5,1.26,0.318,0.775
ATCGAAAGGTCGAGGAGGTGAGTATACACCGTTT,4.46,3.42,-0.194,2.55,0.629,4.26,2.8,3.19,0.595,2.06
GATACAGGGTCAATGCCAGAGTACGCGTATTGAT,6.02,3.64,-0.0445,3.44,-0.0572,5.2,4.79,4.33,1.52,2.95
ATATGTGGGTTATCGGGTCATTCAGTTTGCGCAT,3.03,2.75,1.74,3.53,1.8,4.86,6.89,5.78,3.08,5.43
GATACACGGTCAAGGCCAGAGTACGCGTATTGAT,0.0472,0.275,-0.18,-0.406,-0.667,-0.0579,0.695,-0.00524,-0.0944,-0.0776
CCTTACGGGTAACTCCAGGTTATAGCATCGGAGT,0.565,7.03,3.25,4.13,0.0113,0.572,0.317,0.049,-0.487,-0.0126
CGAACTAGGTAACCAGGACAGTGAAGAGGTTGGA,-0.0198,-0.368,-0.222,-0.525,-0.784,1.66,2.32,2,0.303,0.958

# — the supplement of paper PMC6555819
